Data reported in PubChem BioAssay (Tox21).
Where “and” joins values, the source holds several entries; their conditions need not be identical. Equal values may be shown once. Results filed as inconclusive are left out. Entries that show only a call come without a potency. More than one record can exist for a structure, and the calls need not agree. Calls of active or inactive are those of the source. Unless noted, the call rests on the fitted dose curve; in most records, active means well fitted cell-killing curve with a large enough effect in the repeat runs (not every such curve was filed as active); inconclusive means weak or mixed curves, or effect the other way; inactive means no such curve, though single readings can be large or run the other way.

Target: Nuclear receptor subfamily 1 group I member 3 (Homo sapiens) (UniProt Q14994)
Sequence (Q14994 whole entry, looked up): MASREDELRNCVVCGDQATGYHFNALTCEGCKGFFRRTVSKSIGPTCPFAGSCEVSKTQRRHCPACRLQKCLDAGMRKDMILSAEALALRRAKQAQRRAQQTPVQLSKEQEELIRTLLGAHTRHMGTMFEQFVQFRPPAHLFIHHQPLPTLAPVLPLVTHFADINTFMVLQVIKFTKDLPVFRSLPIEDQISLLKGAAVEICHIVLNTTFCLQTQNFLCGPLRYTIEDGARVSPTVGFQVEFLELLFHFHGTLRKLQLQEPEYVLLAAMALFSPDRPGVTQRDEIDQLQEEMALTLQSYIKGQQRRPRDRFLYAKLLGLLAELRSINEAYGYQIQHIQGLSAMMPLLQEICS
Experiment: qHTS assay to identify small molecule agonists of the constitutive androstane receptor (CAR) signaling pathway (AID 1224839; active means well fitted activation curve with a large enough effect in the repeat runs; further: nearly all actives have a fitted effect of over 15% in size; further: potency means the concentration at half of the fitted maximal effect;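 on activation: HepG2 cells stably carrying human CAR and a CYP2B6 luciferase reporter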)
Conditions: HepG2 hCAR CYP2B6-luciferase, agonist mode, 24 h; series mostly up to 92.4 µM
Summary of the method: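 HepG2-CYP2B6-hCAR cells, 2500/well, 4 h pre-incubation; compounds 15 conc.; PK11195 0.75 uM final; 24 h, 37 C/5% CO2; ONE-Glo luciferase read.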
With `CNC(=O)Oc1ccccc1OC(C)C` the Potency was “inactive”.
In the case of `CN(N=O)c1ccccc1`, the Potency is reported as “inactive”.
For `C1CN2CCN1CC2`, the Potency was “inactive”.
In the case of `CCCN(CCC)c1c([N+](=O)[O-])cc(C(F)(F)F)cc1[N+](=O)[O-]`, the Potency is reported as “inactive”.
In the case of `CC(C)C#N`, the Potency is reported as “inactive”.
With `BrCCBr` the Potency was “inactive”.
In the case of `C=CCO`, the Potency is reported as “inactive”.
For `O=[N+]([O-])c1ccc(Oc2ccc(Cl)cc2Cl)cc1`, the Potency was 54.8 µM (active) and inactive.
For `NCCc1ccc(O)cc1`, the Potency was “inactive”.
In the case of `CON(C)C(=O)Nc1ccc(Cl)c(Cl)c1`, the Potency is reported as 61.4 µM (active) and 54.5 µM (active).
In the case of `C1CC2OC2CC1C1CO1` (stereo not given), the Potency is reported as “inactive”.
In the case of `c1ccc(OP(Oc2ccccc2)Oc2ccccc2)cc1`, the Potency is reported as “inactive”.
In the case of `CC(C)(C)OOC(C)(C)C`, the Potency is reported as “inactive”.
In the case of `CCCN(CCC)N=O`, the Potency is reported as “inactive”.
With `C[C@]12CC[C@H]3[C@@H](CC[C@@]45O[C@@H]4C(O)=C(C#N)C[C@]35C)[C@@H]1CC[C@@H]2O` the Potency was “inactive”.
For `CN(C)[C@@H]1C(=O)C(C(N)=O)=C(O)[C@@]2(O)C(=O)C3=C(O)c4c(O)cccc4[C@@](C)(O)[C@H]3C[C@@H]12`, the Potency was “inactive”.
For `O=NN1CCCCCCC1`, the Potency was “inactive”.
For `CCOC(=O)c1ccccc1C(=O)OCC`, the Potency was “inactive”.
In the case of `c1cc2c3c(cccc3c1)CC2`, the Potency is reported as “inactive”.
For `O=c1n(Cl)c(=O)n(Cl)c(=O)n1Cl`, the Potency was “inactive”.
With `CCC(C)(CC)c1cc(NC(=O)c2c(OC)cccc2OC)on1` the Potency was “inactive”.
For `Cc1ccc(N)cc1Cl`, the Potency was “inactive”.
With `Nc1ccccc1C(=O)O` the Potency was “inactive”.
For `COC(=O)c1ccccc1N`, the Potency was “inactive”.
For `ClCc1cccnc1`, the Potency was “inactive”.
In the case of `COC(=O)NC(=S)Nc1ccccc1NC(=S)NC(=O)OC`, the Potency is reported as “inactive”.
In the case of `COC(=O)NS(=O)(=O)c1ccc(N)cc1`, the Potency is reported as “inactive”.
For `CCC[CH2][Sn]([Cl])([Cl])[Cl]`, the Potency was “inactive”.
In the case of `Cc1cc(Cl)ccc1O`, the Potency is reported as “inactive”.
For `NCC(O)c1ccc(O)cc1` (stereo not given), the Potency was “inactive”.
With `CN1C(=O)CN=C(c2ccccc2)c2cc(Cl)ccc21` the Potency was “inactive”.
In the case of `CCc1cccc(C)c1N(C(=O)CCl)C(C)COC` (stereo not given), the Potency is reported as 25.7 µM (active) and 15.4 µM (active).
With `Cn1cc(-c2ccccc2)c(=O)c(-c2cccc(C(F)(F)F)c2)c1` the Potency was “inactive”.
For `CN=C=S`, the Potency was “inactive”.
For `CCCCOC(=O)c1ccccc1C(=O)OCCCC`, the Potency was “inactive”.
For `CC(=O)C=C(C)C`, the Potency was “inactive”.

Tested on: not listed separately
Experiment: qHTS assay to identify small molecule antagonists of the estrogen related receptor signaling pathway with the pleiotropic PPARgamma coactivator (PGC) from Tox21 10K library - cell viability counter screen (AID 1224840); further: nearly all actives have a fitted effect of over 40% in size
Conditions: PGC/ERR reporter cells viability, CellTiter-Fluor, 17.5 h; series mostly up to 92.4 µM
Summary of the method: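 Fluorescence read-out of CellTiter-Fluor viability reagent, added after cells had been exposed to compound in DMSO for 17.5 h at 37 C; 30 min development at 37 C/5% CO2. Cells: PGC/ERR line, 2,000/well.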
In the case of `CNC(=O)Oc1ccccc1OC(C)C`, the Potency is reported as “inactive”.
For `CN(N=O)c1ccccc1`, the Potency was “inactive”.
With `C1CN2CCN1CC2` the Potency was “inactive”.
In the case of `CCCN(CCC)c1c([N+](=O)[O-])cc(C(F)(F)F)cc1[N+](=O)[O-]`, the Potency is reported as “inactive”.
In the case of `CC(C)C#N`, the Potency is reported as “inactive”.
In the case of `BrCCBr`, the Potency is reported as “inactive”.
In the case of `C=CCO`, the Potency is reported as “inactive”.
For `O=[N+]([O-])c1ccc(Oc2ccc(Cl)cc2Cl)cc1`, the Potency was “inactive”.
For `NCCc1ccc(O)cc1`, the Potency was “inactive”.
With `CON(C)C(=O)Nc1ccc(Cl)c(Cl)c1` the Potency was “inactive”.
With `C1CC2OC2CC1C1CO1` (stereo not given) the Potency was “inactive”.
With `c1ccc(OP(Oc2ccccc2)Oc2ccccc2)cc1` the Potency was “inactive”.
With `CC(C)(C)OOC(C)(C)C` the Potency was “inactive”.
With `CCCN(CCC)N=O` the Potency was “inactive”.
In the case of `C[C@]12CC[C@H]3[C@@H](CC[C@@]45O[C@@H]4C(O)=C(C#N)C[C@]35C)[C@@H]1CC[C@@H]2O`, the Potency is reported as “inactive”.
For `CN(C)[C@@H]1C(=O)C(C(N)=O)=C(O)[C@@]2(O)C(=O)C3=C(O)c4c(O)cccc4[C@@](C)(O)[C@H]3C[C@@H]12`, the Potency was “inactive”.
In the case of `O=NN1CCCCCCC1`, the Potency is reported as “inactive”.
In the case of `CCOC(=O)c1ccccc1C(=O)OCC`, the Potency is reported as “inactive”.
For `c1cc2c3c(cccc3c1)CC2`, the Potency was “inactive”.
In the case of `O=c1n(Cl)c(=O)n(Cl)c(=O)n1Cl`, the Potency is reported as “inactive”.
For `CCC(C)(CC)c1cc(NC(=O)c2c(OC)cccc2OC)on1`, the Potency was “inactive”.
With `Cc1ccc(N)cc1Cl` the Potency was “inactive”.
In the case of `Nc1ccccc1C(=O)O`, the Potency is reported as “inactive”.
With `COC(=O)c1ccccc1N` the Potency was “inactive”.
With `ClCc1cccnc1` the Potency was “inactive”.
For `COC(=O)NC(=S)Nc1ccccc1NC(=S)NC(=O)OC`, the Potency was “inactive”.
For `COC(=O)NS(=O)(=O)c1ccc(N)cc1`, the Potency was “inactive”.
In the case of `CCC[CH2][Sn]([Cl])([Cl])[Cl]`, the Potency is reported as “inactive”.
With `Cc1cc(Cl)ccc1O` the Potency was “inactive”.
With `NCC(O)c1ccc(O)cc1` (stereo not given) the Potency was “inactive”.
For `CN1C(=O)CN=C(c2ccccc2)c2cc(Cl)ccc21`, the Potency was “inactive”.
In the case of `CCc1cccc(C)c1N(C(=O)CCl)C(C)COC` (stereo not given), the Potency is reported as “inactive”.
With `Cn1cc(-c2ccccc2)c(=O)c(-c2cccc(C(F)(F)F)c2)c1` the Potency was “inactive”.
For `CN=C=S`, the Potency was “inactive”.
For `CCCCOC(=O)c1ccccc1C(=O)OCCCC`, the Potency was “inactive”.
In the case of `CC(=O)C=C(C)C`, the Potency is reported as “inactive”.

Tested on: not listed separately
Experiment: qHTS assay to identify small molecule antagonists of the estrogen related receptor signaling pathway with the pleiotropic PPARgamma coactivator (PGC) from Tox21 10K library (AID 1224841; call rule not given here; further: actives are mostly falling curves and most rising ones were filed inactive; nearly all actives have a fitted effect of over 50% in size; further: potency means the concentration at half of the fitted maximal effect)
Conditions: PGC/ERR reporter cell line, ONE-Glo luciferase, 18 h; series mostly up to 92.4 µM
Summary of the method: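 Luminescence read-out (One-Glo luciferase reagent, 30 min at room temperature) from PGC/ERR cells exposed to DMSO-dissolved test compounds for 18 h at 37 C; cells, 2,000 per well, had been preincubated 6 h before compound transfer.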
For `CNC(=O)Oc1ccccc1OC(C)C`, the Potency was “inactive”.
For `CN(N=O)c1ccccc1`, the Potency was “inactive”.
For `BrCCBr`, the Potency was “inactive”.
For `O=[N+]([O-])c1ccc(Oc2ccc(Cl)cc2Cl)cc1`, the Potency was “inactive”.
For `CON(C)C(=O)Nc1ccc(Cl)c(Cl)c1`, the Potency was “inactive”.
With `CC(C)(C)OOC(C)(C)C` the Potency was “inactive”.
For `CCOC(=O)c1ccccc1C(=O)OCC`, the Potency was “inactive”.
With `CCC(C)(CC)c1cc(NC(=O)c2c(OC)cccc2OC)on1` the Potency was 30.7 µM (active) and inactive.
For `Nc1ccccc1C(=O)O`, the Potency was “inactive”.
In the case of `COC(=O)c1ccccc1N`, the Potency is reported as “inactive”.
In the case of `COC(=O)NS(=O)(=O)c1ccc(N)cc1`, the Potency is reported as “inactive”.
For `CCC[CH2][Sn]([Cl])([Cl])[Cl]`, the Potency was 31.1 µM (active).
For `CN1C(=O)CN=C(c2ccccc2)c2cc(Cl)ccc21`, the Potency was “inactive”.
For `CCc1cccc(C)c1N(C(=O)CCl)C(C)COC` (stereo not given), the Potency was 45.8 µM (active) and 24.3 µM (active).
In the case of `Cn1cc(-c2ccccc2)c(=O)c(-c2cccc(C(F)(F)F)c2)c1`, the Potency is reported as “inactive”.
With `CN=C=S` the Potency was “inactive”.
With `CCCCOC(=O)c1ccccc1C(=O)OCCCC` the Potency was “inactive”.
With `CC(=O)C=C(C)C` the Potency was “inactive”.
